# DT40 TDP1 CPT = qHTS for Inhibitors of human tyrosyl-DNA phosphodiesterase 1 (TDP1): qHTS in cells in presence of CPT | chicken DT40 Tdp1-/-;hTDP1 cells + 20 nM CPT, ATP luminescence, 48 h | Potency, µM (top dose mostly 46.2 µM), inactives show top-dose activity change, negative = growth inhibition, actives largely listed as inhibitors | actives 12% (n = 420,000); further: potency means the concentration at half of the fitted maximal effect; nearly all actives have a fitted effect of over 55% in size
#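 Chicken DT40 Tdp1-/- cells complemented with human TDP1, 400 cells/well, exposed to compounds plus 20 nM camptothecin for at least 48 h at 37 C; viability read as ATP content by CellTiter-Glo luminescence.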
# DT40 TDP1 no CPT = qHTS for Inhibitors of human tyrosyl-DNA phosphodiesterase 1 (TDP1): qHTS in cells in absence of CPT; Potency, µM (highest dose often 46.2 µM), for inactives: at the highest dose activity change, negative = growth inhibition, actives largely listed as inhibitors; DT40 Tdp1-/- hTDP1 cells, no CPT, ATP luminescence, 48 h; actives 15% (n = 420,000); AID 686978, 2013; further: potency means the concentration at half of the fitted maximal effect; nearly all actives have a fitted effect of over 55% in size
#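 Chicken DT40 Tdp1-/- cells complemented with human TDP1, screened without camptothecin (DMSO vehicle only), 400 cells/well. Compounds pin-transferred, cells incubated at 37 °C for at least 48 hr. Growth read as ATP-dependent luminescence (CellTiter-Glo, 30 min at RT).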
# HT1080 IDH1KD tx = qHTS for induction of synthetic lethality in tumor cells producing 2HG: qHTS for the HT-1080-IDH1KD cell line; HT-1080 IDH1 knockdown viability, ATP luminescence, 48 h; Potency, µM (series often up to 46.1 µM), for the others: at the highest dose activity, negative = toxicity, usual class: cytotoxic; actives 2% (n = 360,000); AID 686971, 2013;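 further: potency means the concentration at half of the fitted maximal effect; 0% = DMSO wells and -100% = cell-free medium wells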
#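 Assay cells: HT-1080 with IDH1 knockdown, 750 per well, RPMI/5% FBS. Exposure: 48 h at 37 °C following 2 h pre-incubation. Read: CellTiter-Glo luminescence; fitted concentration-response, curve class assigned.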
# ELG1 DNA repair = qHTS screen for small molecules that inhibit ELG1-dependent DNA repair in human embryonic kidney (HEK293T) cells expressing luciferase-tagged ELG1 | Potency, µM (titrated, usually from 46.1 µM), for the others: at the top dose activity change, negative = inhibition, most hits filed as inhibitors | AID 504467, 2011 | HEK293T ELG1-luciferase reporter, luminescence, 16 h; DNA damage induced by 5-fluorouridine | actives 2.3% (n = 330,000); further: potency means the concentration at half of the fitted maximal effect; nearly all actives have a fitted effect of over 55% in size
#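 Quantitative HTS, concentration-response format. 2,000 cells/well co-treated with 5-fluorouridine and compound, 16 hr in 5% CO2 at 37 °C; ONE-Glo luminescence read after 30 min.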
# IL-1B inflam inh = qHTS for Inhibitors of Inflammasome Signaling: IL-1-beta AlphaLISA Primary Screen; THP-1 LPS/ATP IL-1B secretion, AlphaLISA, 16 h; hits give low values; activity change, % at 57.5 µM; actives 4.7% (n = 360,000); in the data active means activity change below about -50%; inconclusive means mostly about -30% to -49%
#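 THP-1 cells pretreated 1 hr with compounds (up to 57.5 uM final), then stimulated with LPS (250 ng/mL final) plus ATP (1.25 mM final); secreted IL-1B measured by AlphaLISA after 16 hr, decreased signal indicating inhibition.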
# HT1080-NT tox = qHTS for induction of synthetic lethality in tumor cells producing 2HG: qHTS for the HT-1080-NT fibrosarcoma cell line. HT-1080-NT fibrosarcoma viability, CellTiter-Glo ATP luminescence, 48 h. AID 686970, 2013. Potency, µM (titrated, usually from 46.1 µM), inactives show at the top dose activity, negative = less viability, hits mostly cytotoxic. actives 1.6% (n = 360,000);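 further: NT is the 2HG producing partner of a matched IDH1 knockdown line; potency means the concentration at half of the fitted maximal effect; 0% = DMSO-treated cells and -100% = media-only wells without cells; nearly all actives have a fitted effect of over 55% in size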
#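 Luminescent CellTiter-Glo readout after 48 hours of compound exposure at 37 degrees C defined viability of HT-1080-NT cells. Activity was normalized to DMSO wells and cell-free media wells; concentration-response curves were fitted and assigned curve classes.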
# The depositor's hits bear a star; ? = inconclusive; nt = no result given; [ ] = remark or other dose. Rows were chosen to be rich in hits. Some 19% of all compounds tested hit in one or more screens of this group. Unless noted, the call rests on the fitted dose curve; in most records, active means well fitted curve in the direction sought with a large enough effect; inconclusive means small, poorly fitted or top-dose-only effect, or another doubt; inactive means no such curve, though single readings can be large; an effect the other way counts as inactive or inconclusive. Unless noted, on the % scale 0 is the no-effect control and ±100 the full control effect.
SMILES,DT40 TDP1 CPT,DT40 TDP1 no CPT,HT1080 IDH1KD tx,ELG1 DNA repair,IL-1B inflam inh,HT1080-NT tox
O=C1NC(=O)/C(=C/c2cc3c(cc2Br)OCO3)S1,7%,?,-22%,-4%,-3,-1%
Cc1ccc2nc(NC(=O)C3CCN(S(=O)(=O)c4cccs4)CC3)sc2c1,23µM*,16µM*,?,-26%,-76*,?
O=C(O)C1c2ccccc2Cc2ccccc21,-4%,2%,-7%,nt,18,-1%
CCCOP(=O)(OCCC)c1c([N+](=O)[O-])cc(C(F)(F)F)cc1[N+](=O)[O-],?,18µM*,?,0%,-73*,?
O=C(NCc1cccs1)C1C(=O)Nc2ccccc2C(=O)N1Cc1ccccc1 (stereo unspecified),15%,20%,-2%,nt,7,-1%
CCc1ccccc1NC(=S)N(CCN(C)C)C(C)c1ccccn1 (stereo unspecified),-5%,-2%,-5%,4%,3,7%
NCC1O[C@@H](OC2C(N)CC(N)C(O)C2O[C@@H]2OC(CO)C(O)C2O)C(N)C(O)C1O (stereo partly specified),-29%,-1%,nt,nt,nt,nt
COc1cccc(NC(=O)CN(C)C(=O)C(Sc2ccccc2)c2ccccc2)c1 (stereo unspecified),-25%,?,-19%,?,-4,0%
CCOc1cccc(C(=O)Nc2c(C(=O)c3ccc(OC)cc3)oc3ccccc23)c1,-4%,15%,nt,nt,nt,nt
O=C(CC1SC(=Nc2ccccc2)N(CCCO)C1=O)Nc1ccc(Cl)cc1 (stereo unspecified),-22%,-23%,?,?,?,?
COc1cc(/C=N/NC(=O)c2cccc3ccccc23)cc(OC)c1O,4.6µM*,?,6%,-1%,25,2%
Cc1c(Cc2ccccc2)sc(NC(=O)/C=C/c2cccc3ccccc23)c1C(N)=O,3.7µM*,3.3µM*,33µM*,?,10,13µM*
O=C(C1CC1)N1CCc2cc(S(=O)(=O)N3CCN(c4ccccc4)CC3)ccc21,-17%,-28%,-9%,-24%,-9,-12%
O=c1c2sc3nc(N4CCOCC4)c4c(c3c2nnn1Cc1ccccc1)CCCC4,8.2µM*,?,-1%,0%,-5,-2%
CC(=O)NC(c1ccc(C(C)C)cc1)c1c(O)ccc2ccccc12 (stereo unspecified),-21%,?,?,nt,-75*,?
COc1ccc(C(=O)Nc2ccc3oc(-c4ccc5ccccc5c4)nc3c2)cc1Br,18µM*,18µM*,nt,nt,nt,nt
CNc1ccc(C=C2C=Cc3ccccc32)cc1,2%,-28%,0%,nt,-73*,-2%
O=C(c1ccco1)N1CCN(c2ccc(N3CCCCC3)nn2)CC1,10%,-2%,15%,?,4,13%
C(=N\Nc1nc(-c2ccccc2)cs1)/c1cccs1,?,?,-22%,?,?,-1%
COc1cccc(N=c2oc3cc(O)ccc3cc2C(=O)NCC2CCCO2)c1 (stereo unspecified),?,21µM*,-25%,4.1µM*,-87*,-2%
COc1ccc2oc(C(=O)NCc3ccccc3CN3CCCC3)c(C)c2c1,21µM*,?,-10%,-5%,-22,-5%
CSc1ccccc1OCc1cc(C(=O)NC2CCOC2)no1 (stereo unspecified),0%,8%,-1%,?,0,-2%
CCCSc1nsc(NC(=O)C(c2ccccc2)c2ccccc2)n1,18µM*,29µM*,?,?,-9,?
O=C(c1ccc(-c2ccccc2)cc1)C1CCCN(Cc2ccncc2)C1 (stereo unspecified),16µM*,?,-21%,?,-86*,?
CC1CCCN(c2ccc(C(=O)NCc3ccco3)cc2[N+](=O)[O-])C1 (stereo unspecified),2%,?,-20%,?,-61*,13%
